Source: PubChem BioAssay (National Center for Advancing Translational Sciences (NCATS))
FLuc counter: inhibits or activates purified firefly luciferase, miR-21 counter-screen; Potency, µM (titrated, usually from 57.5 µM), without a hit: top-dose activity change, negative = inhibition, hits mostly inhibitors; hit rate 6.9% among 360,000; AID 588342; purified FLuc, Km substrates, luminescence inhibition;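 further: plate controls were vehicle for no effect and reference inhibitor for full effect; nearly all actives have a fitted effect of over 55% in size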
Target sequence (P08659 whole entry, looked up): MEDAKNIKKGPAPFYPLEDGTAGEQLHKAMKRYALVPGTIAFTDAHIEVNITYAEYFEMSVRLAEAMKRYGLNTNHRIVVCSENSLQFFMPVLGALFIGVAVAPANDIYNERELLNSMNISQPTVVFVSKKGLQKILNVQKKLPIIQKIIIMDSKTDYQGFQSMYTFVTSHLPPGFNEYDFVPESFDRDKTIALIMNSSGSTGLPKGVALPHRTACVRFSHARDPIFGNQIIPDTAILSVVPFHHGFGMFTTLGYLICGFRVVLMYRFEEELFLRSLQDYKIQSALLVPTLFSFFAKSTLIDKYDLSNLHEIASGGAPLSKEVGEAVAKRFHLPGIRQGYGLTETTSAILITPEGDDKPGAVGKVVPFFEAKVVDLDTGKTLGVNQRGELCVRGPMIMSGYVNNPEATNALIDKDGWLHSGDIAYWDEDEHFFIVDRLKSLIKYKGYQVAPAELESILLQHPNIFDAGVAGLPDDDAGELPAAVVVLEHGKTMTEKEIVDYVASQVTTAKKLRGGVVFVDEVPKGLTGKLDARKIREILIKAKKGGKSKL
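Biochemical qHTS of compounds, final roughly 60 µM downward over six points, against 10 nM purified firefly luciferase using Km concentrations of substrates (10 uM D-luciferin, 10 uM ATP) in Tris acetate pH 7.5 buffer; luminescence output.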
Rab9 promoter act: Rab9 promoter activation; AID 485297; Huh7 Rab9 promoter-luciferase reporter, luminescence, 24 h; Potency, µM (series often up to 9.22 µM), inactives show at the top dose activation, negative = inhibition, hits mostly activators; hit rate 2.8% among 320,000; further: % of control where 0% means no effect; nearly all actives have a fitted effect of over 60% in size
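Stable Rab9-luc Huh7, 1500 cells/well, 2 h settle; cmpd in DMSO, 24 h, 37 °C/5% CO2; luciferase reagent 10 min RT; luminescence.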
p53 reactivator: re-activators of mutant p53; AID 504706; H1299 p53-A138V BP100-luciferase reporter, luminescence, 24 h; hit rate 0.063% among 320,000; Potency, µM (doses to about 92.2 µM), without a hit: top-dose activity change, positive = activation, most hits filed as activators; further: % of control where 0% means no effect; nearly all actives have a fitted effect of over 45% in size
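p53-null H1299 cells stably carrying temperature-sensitive p53-A138V and a BP100-luciferase reporter were pinned with compounds (4-point, 1:5 series) and held 24 hrs at 37 deg C. Luminescence was read 10 min after detection reagent.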
ELG1 genotox: induces genotoxicity in HEK293T cells with luciferase-tagged ELG1; hit rate 1.3% among 330,000; HEK293T ELG1-luciferase reporter, luminescence, 16 h; Potency, µM (titrated, usually from 46 µM), without a hit: at the top dose activity change, positive = activation, usual class: activators; AID 504466; further: % of control where 0% means no effect; nearly all actives have a fitted effect of over 60% in size
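Quantitative HTS format in 1536-well plates. HEK293T ELG1-luciferase reporter cells receive test compound and are incubated 16 hr at 37 °C, 5% CO2; ONE-Glo added, 30 min room temperature, then luminescence read.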
SMN2 splice up: increases expression of the SMN2 splice variant | HEK293 SMN2-luciferase splicing reporter, luminescence, 30-36 h | Potency, µM (top dose mostly 46.1 µM), for inactives: at the highest dose activity change, positive = activation, usual class: activators | hit rate 2.8% among 210,000 | AID 1458; further: % of control where 0% means no effect; nearly all actives have a fitted effect of over 55% in size
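HEK293 cells carry an SMN2 […]–luciferase reporter in which exon 7 inclusion puts luciferase in frame. Cells were plated 10-12 h before compound addition, then incubated 30-36 h at 37C. ONE-Glo luminescence was read; sodium butyrate at 4.5 mM final served as control.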
NPC1 prom act: activators of NPC1 promoter; Huh7 NPC1 promoter luciferase reporter, 24 h; Potency, µM (highest dose often 9.22 µM), inactives show at the highest dose activation, usual class: activators; hit rate 2.4% among 320,000; AID 485313; further: % of control where 0% means no effect; nearly all actives have a fitted effect of over 60% in size
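Stably transfected Huh7 (NPC1 promoter→luciferase), 1500 cells/well in Opti-MEM + 10% FBS, 2 h settle, then compound 24 h at 37 °C. Luminescence after 10 min with Amplite reagent.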
Numbers without * were called inactive; [ ] = remark or other dose. An excerpt weighted towards active compounds, which were near 7.4% of everything screened. The call rests on the fitted dose curve; in most records, active means well fitted curve in the direction sought with a large enough effect; inconclusive means small, poorly fitted or top-dose-only effect, or another doubt; inactive means no such curve, though single readings can be large; an effect the other way counts as inactive or inconclusive. Potency means the concentration at half of the fitted maximal effect.

What do the screens show for `COc1ccccc1-n1c(-c2ccc(C)cc2)nc2ccccc2c1=O`?
FLuc counter: 13µM*; Rab9 promoter act: -1%; p53 reactivator: -1%; ELG1 genotox: 14%; NPC1 prom act: -3%

How did C(=NC1CCCCC1)=NC1CCCCC1 do in these assays?
SMN2 splice up: 0%

How did COc1ccc(-c2cc(=Nc3cccc(C(=O)O)c3)c3cc(C)ccc3o2)cc1 do in these assays?
FLuc counter: 9.5µM*; Rab9 promoter act: inconclusive; p53 reactivator: 9%; ELG1 genotox: 5.8µM*; NPC1 prom act: -1%

What do the screens show for `Cc1ccc(CNC(=O)c2ccccc2NC(=O)c2nsc3ccccc23)cc1`?
FLuc counter: 17µM*

What do the screens show for `Cc1ccc(Cn2cc(C=O)c(-c3ccc(F)cc3)n2)cc1`?
FLuc counter: inconclusive; Rab9 promoter act: -2%; p53 reactivator: 21%; ELG1 genotox: 0%; NPC1 prom act: 5%

Results for Cc1ccc(-c2nn(Cc3ccccc3)cc2C=O)cc1 ?
FLuc counter: 19µM*; Rab9 promoter act: 3.5µM*; p53 reactivator: inconclusive; ELG1 genotox: 14%; SMN2 splice up: inconclusive; NPC1 prom act: inconclusive

Results for Cc1ccc(N=Nc2cc(C)ccc2N)cc1 ?
FLuc counter: 0.19µM*; Rab9 promoter act: 0.32µM*; p53 reactivator: inconclusive; ELG1 genotox: 0.46µM*; NPC1 prom act: 0.5µM*

Results for c1cncc(CNc2cc(-c3ccc4c(c3)OCO4)ncn2)c1 ?
SMN2 splice up: 10µM*

Results for Nc1ccccc1O.O.O=C(O)[C@H]1[O][Sb][O][C@H]1C(=O)O ?
SMN2 splice up: -26%[9.22 µM]

What do the screens show for `N#CC(C#N)=NNc1ccc(OC(F)(F)F)cc1`?
SMN2 splice up: -44%

Results for C[C@@H]1O[C@H](OC2[C@@H](O)[C@H](O)C(O)[C@H](O)[C@H]2O)[C@@H](N)C[C@@H]1N=C(N)C(=O)O (some centres undefined) ?
SMN2 splice up: -2%[9.22 µM]

How did O=C(/C=C/c1ccccc1)C1C(=O)c2ccccc2C1=O do in these assays?
FLuc counter: 0.38µM*; Rab9 promoter act: 2.2µM*; p53 reactivator: inconclusive; ELG1 genotox: 15%; SMN2 splice up: 10µM*; NPC1 prom act: 4µM*

Results for NS(=O)(=O)c1ccc(N=Nc2c(O)[nH]c(=S)[nH]c2=O)cc1 ?
FLuc counter: inconclusive; Rab9 promoter act: 9%; p53 reactivator: -3%; ELG1 genotox: -3%; NPC1 prom act: -1%

Results for O=C(N/N=C/c1c(O)n(Cc2ccco2)c(=O)[nH]c1=O)c1ccccc1O ?
FLuc counter: 15µM*; Rab9 promoter act: -1%; p53 reactivator: 8%; ELG1 genotox: 0%; NPC1 prom act: 2%

What do the screens show for `CN(C)CCCc1cccnc1`?
SMN2 splice up: -6%[9.22 µM]

What do the screens show for `CCOC(=O)[C@@H]1[C@@H]2c3ccccc3-c3ccccc3[C@H]2C[C@H]1O`?
SMN2 splice up: -7%[9.22 µM]

Results for CC(C)c1ccc(NC(=O)Cn2c(=O)oc3cc(S(=O)(=O)N4CCCC4)ccc32)cc1 ?
FLuc counter: -19%; SMN2 splice up: -65%

What do the screens show for `Nc1c(C(=O)Nc2ccc(F)c(Cl)c2)sc2nc3c(cc12)N1CCC3CC1`?
FLuc counter: 8.5µM*; SMN2 splice up: -45%

Results for O=c1[nH]c(=O)n(-c2ccccc2F)c(O)c1/C=C1\C=Nc2ccccc21 ?
FLuc counter: 17µM*; Rab9 promoter act: -9%; p53 reactivator: -2%; ELG1 genotox: 14%; NPC1 prom act: -1%

How did C[C@@H]1CC[C@@]2(OC1)O[C@H]1[C@@H](O)[C@H]3[C@@H]4CC[C@H]5C[C@@H](O[C@@H]6O[C@H](CO)[C@H](O[C@@H]7O[C@H](CO)[C@@H](O)[C@H](O[C@@H]8OC[C@@H](O)[C@H](O)[C@H]8O)[C@H]7O[C@@H]7O[C@H](CO)[C@@H](O)[C@H](O[C@@H]8O[C@H](CO)[C@@H](O)[C@H](O)[C@H]8O)[C@H]7O)[C@H](O)[C@H]6O)[C@H](O)C[C@]5(C)[C@H]4CC[C@]3(C)[C@H]1[C@@H]2C do in these assays?
SMN2 splice up: -30%

Results for O=c1[nH]c(=O)n(Cc2ccccc2)c(O)c1/C=C1\C=Nc2ccccc21 ?
FLuc counter: -7%; Rab9 promoter act: -1%; p53 reactivator: inconclusive; ELG1 genotox: 4%; SMN2 splice up: 12%; NPC1 prom act: 2%

What do the screens show for `Cc1ccc(S(=O)ON2CCC(C(=O)O)(c3ccccc3)CC2)cc1` (centres undefined)?
SMN2 splice up: -1%[9.22 µM]

Results for Cc1cccc(C)c1N ?
SMN2 splice up: 0%

What do the screens show for `CCOc1ccc(-c2cc(C(=O)N3CCN(c4cccc(C(F)(F)F)c4)CC3)c3ccccc3n2)cc1`?
FLuc counter: 2.4µM*

Results for N#Cc1cccc(NC(=O)c2sc3nc4c(cc3c2N)N2CCC4CC2)c1 ?
FLuc counter: 12µM*

Results for CC(C)c1ccc(-n2c(O)c(/C=N/NC(=O)c3ccccc3O)c(=O)[nH]c2=S)cc1 ?
FLuc counter: 27µM*; Rab9 promoter act: 2%; p53 reactivator: 6%; ELG1 genotox: 0%; NPC1 prom act: 5%

What do the screens show for `O=C(O)CCn1cc(C=C2C(=O)NC(=O)NC2=O)c(-c2ccc(Br)cc2)n1`?
FLuc counter: -11%; Rab9 promoter act: 5%; p53 reactivator: 12%; ELG1 genotox: 1%; SMN2 splice up: 13%; NPC1 prom act: 0%

Results for Cc1nc2ccc(NC(=O)c3ccc(Cl)s3)cc2s1 ?
FLuc counter: inconclusive; Rab9 promoter act: 1.6µM*; p53 reactivator: inconclusive; ELG1 genotox: 9.2µM*; SMN2 splice up: 14µM*; NPC1 prom act: 3.2µM*
